Test [1] concerns the target T1, Mitogen-activated protein kinase kinase kinase 7 (Homo sapiens) (UniProt O43318).
T1 sequence (whole entry): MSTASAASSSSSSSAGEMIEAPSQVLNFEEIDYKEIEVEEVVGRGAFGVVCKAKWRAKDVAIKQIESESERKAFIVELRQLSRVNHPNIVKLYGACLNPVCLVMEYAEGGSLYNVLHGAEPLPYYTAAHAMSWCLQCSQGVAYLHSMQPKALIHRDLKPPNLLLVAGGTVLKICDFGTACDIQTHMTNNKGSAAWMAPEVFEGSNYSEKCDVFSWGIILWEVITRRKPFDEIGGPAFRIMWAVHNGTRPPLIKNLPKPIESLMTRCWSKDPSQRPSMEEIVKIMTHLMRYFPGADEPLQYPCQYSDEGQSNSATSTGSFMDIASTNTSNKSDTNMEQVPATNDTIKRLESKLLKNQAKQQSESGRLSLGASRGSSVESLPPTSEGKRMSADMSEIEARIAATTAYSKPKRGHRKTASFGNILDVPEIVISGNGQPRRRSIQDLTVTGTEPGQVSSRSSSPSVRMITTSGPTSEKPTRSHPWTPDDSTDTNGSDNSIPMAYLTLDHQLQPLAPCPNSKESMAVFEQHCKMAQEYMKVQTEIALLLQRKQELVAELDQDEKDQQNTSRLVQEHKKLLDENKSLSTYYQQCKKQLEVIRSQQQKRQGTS
The note with it: at 1 µM.

Test [2] deals with T1, Mitogen-activated protein kinase kinase kinase 7 (Homo sapiens). The settings on record: at 10 µM.
Test [3] deals with T2, Serine/threonine-protein kinase TAO1 (Homo sapiens) (UniProt Q7L7X3).
T2 sequence (whole entry): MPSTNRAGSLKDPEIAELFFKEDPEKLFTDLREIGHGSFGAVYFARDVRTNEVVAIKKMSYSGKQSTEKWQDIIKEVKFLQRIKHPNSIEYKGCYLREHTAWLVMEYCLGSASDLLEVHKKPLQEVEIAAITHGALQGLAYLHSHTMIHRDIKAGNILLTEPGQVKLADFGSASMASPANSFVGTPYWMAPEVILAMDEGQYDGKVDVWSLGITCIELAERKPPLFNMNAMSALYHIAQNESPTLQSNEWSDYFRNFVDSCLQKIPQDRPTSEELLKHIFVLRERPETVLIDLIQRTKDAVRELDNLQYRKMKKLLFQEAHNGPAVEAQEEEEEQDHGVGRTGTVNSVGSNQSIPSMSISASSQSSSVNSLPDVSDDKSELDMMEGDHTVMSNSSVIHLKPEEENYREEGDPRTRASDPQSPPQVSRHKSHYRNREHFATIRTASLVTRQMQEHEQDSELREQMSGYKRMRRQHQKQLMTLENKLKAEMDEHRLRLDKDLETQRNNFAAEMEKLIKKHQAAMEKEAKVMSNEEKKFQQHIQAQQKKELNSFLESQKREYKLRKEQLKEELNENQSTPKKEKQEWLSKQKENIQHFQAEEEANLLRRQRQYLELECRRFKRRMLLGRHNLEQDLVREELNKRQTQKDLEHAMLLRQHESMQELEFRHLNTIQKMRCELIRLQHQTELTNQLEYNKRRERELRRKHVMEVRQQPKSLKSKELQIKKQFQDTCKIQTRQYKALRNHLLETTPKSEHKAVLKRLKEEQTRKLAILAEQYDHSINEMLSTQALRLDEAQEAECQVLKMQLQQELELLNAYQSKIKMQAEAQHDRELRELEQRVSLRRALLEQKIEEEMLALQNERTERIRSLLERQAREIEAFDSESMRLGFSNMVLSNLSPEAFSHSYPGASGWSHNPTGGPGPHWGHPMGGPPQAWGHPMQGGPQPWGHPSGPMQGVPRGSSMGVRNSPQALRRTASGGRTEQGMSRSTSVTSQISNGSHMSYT
The settings on record: at 1 µM.

In test [4] the target is T2, Serine/threonine-protein kinase TAO1 (Homo sapiens). The settings on record: at 10 µM.
The target of test [5] is T3, Serine/threonine-protein kinase TAO3 (Homo sapiens) (UniProt Q9H2K8).
T3 sequence (whole entry): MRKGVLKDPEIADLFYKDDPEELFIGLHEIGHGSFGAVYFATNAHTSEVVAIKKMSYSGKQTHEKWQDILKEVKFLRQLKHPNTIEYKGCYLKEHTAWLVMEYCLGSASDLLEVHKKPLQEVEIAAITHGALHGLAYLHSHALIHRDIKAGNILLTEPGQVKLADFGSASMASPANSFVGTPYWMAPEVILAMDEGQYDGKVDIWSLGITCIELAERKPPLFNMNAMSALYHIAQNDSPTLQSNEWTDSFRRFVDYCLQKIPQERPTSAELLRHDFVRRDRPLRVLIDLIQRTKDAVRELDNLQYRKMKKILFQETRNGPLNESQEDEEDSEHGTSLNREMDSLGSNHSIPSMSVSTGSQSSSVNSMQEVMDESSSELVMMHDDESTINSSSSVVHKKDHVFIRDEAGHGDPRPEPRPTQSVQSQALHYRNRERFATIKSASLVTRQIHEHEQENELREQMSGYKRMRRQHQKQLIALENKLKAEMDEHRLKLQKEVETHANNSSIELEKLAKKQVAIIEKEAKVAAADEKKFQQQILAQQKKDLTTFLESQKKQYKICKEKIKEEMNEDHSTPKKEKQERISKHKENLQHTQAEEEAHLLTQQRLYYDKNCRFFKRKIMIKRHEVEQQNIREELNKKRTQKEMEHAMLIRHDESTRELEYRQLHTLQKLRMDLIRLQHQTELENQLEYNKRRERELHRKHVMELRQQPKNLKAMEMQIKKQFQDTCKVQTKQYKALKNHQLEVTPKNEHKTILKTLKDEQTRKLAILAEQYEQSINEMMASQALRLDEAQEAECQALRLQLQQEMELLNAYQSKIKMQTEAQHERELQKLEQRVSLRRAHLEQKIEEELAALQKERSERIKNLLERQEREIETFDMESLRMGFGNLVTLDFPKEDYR
The note with it: at 1 µM.

Test [6] has as its target T3, Serine/threonine-protein kinase TAO3 (Homo sapiens). The note with it: at 10 µM.
Test [7] deals with T4, Serine/threonine-protein kinase TBK1 (Homo sapiens) (UniProt Q9UHD2).
T4 sequence (whole entry): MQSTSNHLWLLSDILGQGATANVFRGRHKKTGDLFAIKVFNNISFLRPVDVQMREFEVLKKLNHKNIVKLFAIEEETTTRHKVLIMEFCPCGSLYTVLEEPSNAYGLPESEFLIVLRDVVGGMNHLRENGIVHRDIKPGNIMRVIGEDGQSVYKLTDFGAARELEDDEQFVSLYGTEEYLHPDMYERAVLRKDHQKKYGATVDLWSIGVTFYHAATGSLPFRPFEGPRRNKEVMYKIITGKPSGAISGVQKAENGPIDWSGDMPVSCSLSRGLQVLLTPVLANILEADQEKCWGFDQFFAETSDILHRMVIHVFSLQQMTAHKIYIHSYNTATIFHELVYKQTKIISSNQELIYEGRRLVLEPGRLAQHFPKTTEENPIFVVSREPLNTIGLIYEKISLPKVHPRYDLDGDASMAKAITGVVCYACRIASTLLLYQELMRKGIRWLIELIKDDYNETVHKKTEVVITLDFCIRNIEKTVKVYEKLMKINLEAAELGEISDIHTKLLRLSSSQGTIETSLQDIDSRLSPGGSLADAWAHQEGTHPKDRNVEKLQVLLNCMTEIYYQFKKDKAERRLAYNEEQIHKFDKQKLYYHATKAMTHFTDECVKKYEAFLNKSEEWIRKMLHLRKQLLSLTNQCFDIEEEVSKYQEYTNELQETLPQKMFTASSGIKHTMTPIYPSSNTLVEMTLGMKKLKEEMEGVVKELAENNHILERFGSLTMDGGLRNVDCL
The settings on record: at 1 µM.

The target in test [8] is T4, Serine/threonine-protein kinase TBK1 (Homo sapiens). The settings on record: at 10 µM.
Test [9] has as its target T5, Inhibitor of nuclear factor kappa-B kinase subunit alpha (Homo sapiens) (UniProt O15111).
T5 sequence (whole entry): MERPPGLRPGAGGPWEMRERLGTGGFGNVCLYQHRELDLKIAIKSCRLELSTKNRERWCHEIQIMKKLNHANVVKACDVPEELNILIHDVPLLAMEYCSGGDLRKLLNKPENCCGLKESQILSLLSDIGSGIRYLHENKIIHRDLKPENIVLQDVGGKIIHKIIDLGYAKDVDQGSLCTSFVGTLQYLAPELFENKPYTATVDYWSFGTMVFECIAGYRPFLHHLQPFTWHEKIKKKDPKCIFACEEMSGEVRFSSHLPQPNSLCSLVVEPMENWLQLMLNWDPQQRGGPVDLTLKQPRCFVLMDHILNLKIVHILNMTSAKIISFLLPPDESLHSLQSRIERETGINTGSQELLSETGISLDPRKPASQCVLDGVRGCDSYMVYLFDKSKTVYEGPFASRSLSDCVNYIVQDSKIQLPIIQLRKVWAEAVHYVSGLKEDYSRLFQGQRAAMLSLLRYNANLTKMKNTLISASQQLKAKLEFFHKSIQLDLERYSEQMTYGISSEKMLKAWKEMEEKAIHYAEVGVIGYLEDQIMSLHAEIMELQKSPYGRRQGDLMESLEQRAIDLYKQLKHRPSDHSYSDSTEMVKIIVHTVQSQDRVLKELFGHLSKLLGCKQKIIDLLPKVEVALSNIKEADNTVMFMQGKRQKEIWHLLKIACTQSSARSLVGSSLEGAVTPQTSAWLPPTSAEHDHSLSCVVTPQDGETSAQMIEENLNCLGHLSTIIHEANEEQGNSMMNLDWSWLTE
The note with it: at 1 µM.

For test [10], the target named is T5, Inhibitor of nuclear factor kappa-B kinase subunit alpha (Homo sapiens). The note with it: at 10 µM.
Test [11] deals with T6, Inhibitor of nuclear factor kappa-B kinase subunit beta (Homo sapiens) (UniProt O14920).
T6 sequence (whole entry): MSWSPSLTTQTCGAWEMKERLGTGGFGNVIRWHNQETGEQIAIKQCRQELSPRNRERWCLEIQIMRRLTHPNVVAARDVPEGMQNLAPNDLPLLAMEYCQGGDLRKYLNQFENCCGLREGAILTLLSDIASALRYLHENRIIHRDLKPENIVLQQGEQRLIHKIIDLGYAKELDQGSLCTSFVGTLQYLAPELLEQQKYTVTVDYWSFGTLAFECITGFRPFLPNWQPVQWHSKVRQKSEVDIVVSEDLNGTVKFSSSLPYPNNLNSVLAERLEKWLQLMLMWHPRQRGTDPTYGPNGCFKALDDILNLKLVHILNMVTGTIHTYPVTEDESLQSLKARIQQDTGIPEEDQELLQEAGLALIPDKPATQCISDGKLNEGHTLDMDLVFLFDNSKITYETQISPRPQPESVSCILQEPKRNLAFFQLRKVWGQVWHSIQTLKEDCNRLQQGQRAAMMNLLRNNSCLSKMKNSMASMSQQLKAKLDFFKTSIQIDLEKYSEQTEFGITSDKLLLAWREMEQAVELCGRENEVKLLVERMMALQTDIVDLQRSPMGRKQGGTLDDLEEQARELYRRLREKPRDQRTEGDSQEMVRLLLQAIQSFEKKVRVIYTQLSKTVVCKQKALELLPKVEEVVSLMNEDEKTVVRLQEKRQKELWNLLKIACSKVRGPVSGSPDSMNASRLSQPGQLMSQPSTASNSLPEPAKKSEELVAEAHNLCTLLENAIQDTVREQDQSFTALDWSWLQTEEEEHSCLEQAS
The settings on record: at 10 µM.

On to `CC(C)(C)c1nc2c3ccc(F)cc3c3c(=O)[nH]ccc3c2[nH]1`, for which the residual activity in test [1] is 44%; in test [2] it was 62%; in [3] it was 56%; in test [4], 24%; in test [5], 68%; in test [6], 73%. For the same compound, the residual activity in test [7] was 15%; in [8] it was 3%; in test [9], 52%; in [10] it was 32%; in test [11], 27%.

The values above are taken from ChEMBL document CHEMBL2218924, “A broad activity screen in support of a chemogenomic map for kinase signalling research and drug discovery” (Biochem J, 2013).
